Results: PubChem BioAssay
The source made the active and inactive calls.

Assays:
[1] = binders of probe aFSTL3 on microarray, primary screen, stem cell growth factor project, biochemical, small-molecule microarray, fluorescence 635/667 (AID 1064); settings: higher = more signal;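 further: measures binding of the biotinylated anti-FSTL3 antibody to printed compounds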
[2] = binders from COS7 lysate, DM2A8 probe, primary screen, torsin A project, cell lysate, small-molecule microarray, fluorescence 635/667 (AID 1065); settings: higher = more signal, COS7 lysate expressing mutant human TOR1A
[3] = binders of probe aFGF2 on microarray, primary screen, stem cell growth factor project, biochemical, small-molecule microarray, fluorescence 635/667 (AID 1067); settings: higher = more signal;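 further: measures binding of biotinylated aFGF2 protein to printed compounds on slides; z-score merges feature fluorescence and signal-to-noise across triplicate slides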
[4] = binders of probe aFGF10 on microarray, primary screen, stem cell growth factor project, biochemical, small-molecule microarray, fluorescence 635/667 (AID 1071); settings: higher = more signal;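 further: score merges 667 nm spot intensity and signal to noise from triplicate slides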
[5] = biological target: Neurogenic locus notch homolog protein 2 (Homo sapiens) (UniProt Q04721); test: Notch2 binders on small-molecule microarrays, primary screen, biochemical, small-molecule microarray, 635 nm fluorescence, stem cell growth factors (AID 1073); settings: Notch2 binding, higher = more signal
[6] = biological target: Pro-neuregulin-1, membrane-bound isoform (Homo sapiens) (UniProt Q02297); test: NRG1 binders on small-molecule microarrays, primary screen, psychiatric disease protein project, biochemical, small-molecule microarray, fluorescence 635/667 (AID 1075); settings: NRG1 binding, 635 nm fluorescence, higher = more signal;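 further: score combines 667 nm spot fluorescence with signal to noise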
[7] = test system: Neuregulin-1 EGF-like domain; test: binders of neuregulin-1 EGF-like domain, primary screen, biochemical, small-molecule microarray, 635 nm fluorescence (AID 1081); settings: small-molecule microarray binding, higher = more signal;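 further: binding of the protein to compounds printed on small-molecule microarray slides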
[8] = FRG1 promoter luciferase signal modulators, primary screen, FRG1 inhibition for FSHD, cell-based, C2C12 myotubes, firefly/Renilla luciferase, luminescence (AID 1084); settings: higher = more signal, called active from +8 up or from −8 down
[9] = binders of probe aFST on microarray, primary screen, stem cell growth factor project, biochemical, small-molecule microarray, fluorescence 635/667 (AID 1086); settings: higher = more signal;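 further: score merges 667 nm fluorescence with signal-to-noise of each printed compound spot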
[10] = binders of probe aHhip on microarray, primary screen, stem cell growth factor project, biochemical, small-molecule microarray, fluorescence 635/667 (AID 1087); settings: higher = more signal;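 further: score merges spot fluorescence at 667nm with spot signal to noise ratio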
[11] = test system: PRMT1 (protein arginine N-methyltransferase 1); test: PRMT1 binders on small-molecule microarrays, primary screen, biochemical, small-molecule microarray, 635 nm fluorescence (AID 1088); settings: small-molecule microarray binding, higher = more signal;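 further: binding of Prmt1 protein to compounds spotted on small-molecule microarray slides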
[12] = yeast growth modulation, basal conditions, primary screen, YJM789 clinical isolate, OD600, 24 h (AID 1089);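 further: growth of clinical yeast isolate S. cerevisiae YJM 789 seeded 1000 cells per well; test concentration not given here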; settings: S. cerevisiae YJM789 growth, higher = more signal, called active from +8 up or from −8 down
[13] = fission yeast growth modulation, primary screen, strain 972, OD600, 24 h, no modulator (AID 1090);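 further: basal condition with compound alone and no growth modifier present; test concentration not given here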; settings: S. pombe 972 growth, higher = more signal, called active from +8 up or from −8 down
[14] = S. cerevisiae growth modulation with rapamycin, primary screen, strain BY4716, OD600, 96 h (AID 1091); settings: higher = more signal, called active from +8 up or from −8 down; further: test concentration not given here
[15] = biological target: Torsin-1A-interacting protein 2 (Homo sapiens) (UniProt Q8NFQ8); test: LULL1 binders on small-molecule microarray, primary screen, cell lysate, human LULL1 lysate, 635/667 nm fluorescence (AID 1092); settings: hLULL1 lysate binding, 635 nm fluorescence, higher = more signal;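 further: probe is lysate of COS7 cells overexpressing human LULL1; score merges per-feature 667 nm fluorescence with signal-to-noise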
[16] = E. coli growth modulation, two-sided OD650, primary screen, E. coli filamentation project, strain DRC41, 24 h (AID 1093); settings: OD650, 24 h, higher = more signal, called active from +8 up or from −8 down;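 further: MC1000 strain lacking acrAB efflux and sulA so SOS filamentation is blocked; test concentration not given here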
[17] = small-molecule microarray binders of probe aLefty2, primary screen, biochemical, biotinylated probe, 635/667 nm fluorescence (AID 1094); settings: higher = more signal;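 further: score merges spot fluorescence near 667 nm with spot signal-to-noise ratio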
[18] = test system: Noggin (protein binding on small-molecule microarray); test: Noggin binders on small-molecule microarray, primary screen, biochemical, 635/667 nm fluorescence (AID 1095); settings: 635 nm fluorescence, higher = more signal;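 further: score merges 667 nm feature fluorescence with signal to noise over triplicate slides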
[19] = biological target: Neurogenic locus notch homolog protein 3 (Homo sapiens) (UniProt Q9UM47); test: NOTCH3 binders on small-molecule microarray, primary screen, biochemical, 635/667 nm fluorescence (AID 1096); settings: NOTCH3 binding, 635 nm fluorescence, higher = more signal
[20] = small-molecule microarray binders of probe aEGFR, primary screen, biochemical, biotinylated probe, 635/667 nm fluorescence (AID 1097); settings: higher = more signal;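 further: probe is a biotinylated anti-EGFR antibody binding compounds printed on slides; score combines fluorescence near 667 nm and signal to noise of each spot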

Chain of Torsin-1A-interacting protein 2 (Homo sapiens) (Q8NFQ8 whole entry, looked up): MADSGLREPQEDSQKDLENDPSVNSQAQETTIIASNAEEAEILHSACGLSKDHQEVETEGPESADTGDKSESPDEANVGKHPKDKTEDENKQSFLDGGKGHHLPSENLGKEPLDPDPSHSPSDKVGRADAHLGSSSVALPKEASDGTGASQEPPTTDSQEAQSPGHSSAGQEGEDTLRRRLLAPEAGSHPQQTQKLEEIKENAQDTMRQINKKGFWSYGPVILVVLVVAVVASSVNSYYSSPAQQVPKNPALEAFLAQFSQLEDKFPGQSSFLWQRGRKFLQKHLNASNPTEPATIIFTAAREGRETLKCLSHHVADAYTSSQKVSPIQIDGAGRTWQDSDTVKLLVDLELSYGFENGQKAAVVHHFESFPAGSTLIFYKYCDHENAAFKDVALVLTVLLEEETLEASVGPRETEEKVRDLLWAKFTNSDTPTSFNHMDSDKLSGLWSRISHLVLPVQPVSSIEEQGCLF
Chain of Pro-neuregulin-1, membrane-bound isoform (Homo sapiens) (Q02297 whole entry, looked up, the tested form may be a part, canonical isoform): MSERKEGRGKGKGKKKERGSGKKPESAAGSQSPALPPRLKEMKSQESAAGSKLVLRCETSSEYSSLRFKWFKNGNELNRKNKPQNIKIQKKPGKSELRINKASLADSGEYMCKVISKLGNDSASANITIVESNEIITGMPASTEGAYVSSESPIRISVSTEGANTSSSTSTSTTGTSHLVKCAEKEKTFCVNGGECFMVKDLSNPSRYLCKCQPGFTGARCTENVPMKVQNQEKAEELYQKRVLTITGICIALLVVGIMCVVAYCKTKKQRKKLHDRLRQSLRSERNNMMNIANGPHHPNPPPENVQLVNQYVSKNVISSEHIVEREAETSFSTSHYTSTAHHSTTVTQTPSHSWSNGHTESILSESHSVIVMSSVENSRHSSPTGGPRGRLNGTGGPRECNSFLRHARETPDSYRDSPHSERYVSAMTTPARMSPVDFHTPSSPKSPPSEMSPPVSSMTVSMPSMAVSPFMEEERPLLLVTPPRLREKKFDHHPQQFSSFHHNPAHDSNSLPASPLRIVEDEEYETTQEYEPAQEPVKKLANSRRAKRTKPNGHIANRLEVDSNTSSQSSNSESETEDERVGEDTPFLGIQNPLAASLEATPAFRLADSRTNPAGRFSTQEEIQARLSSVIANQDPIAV
Chain of Neurogenic locus notch homolog protein 2 (Homo sapiens) (Q04721 whole entry, looked up, canonical isoform): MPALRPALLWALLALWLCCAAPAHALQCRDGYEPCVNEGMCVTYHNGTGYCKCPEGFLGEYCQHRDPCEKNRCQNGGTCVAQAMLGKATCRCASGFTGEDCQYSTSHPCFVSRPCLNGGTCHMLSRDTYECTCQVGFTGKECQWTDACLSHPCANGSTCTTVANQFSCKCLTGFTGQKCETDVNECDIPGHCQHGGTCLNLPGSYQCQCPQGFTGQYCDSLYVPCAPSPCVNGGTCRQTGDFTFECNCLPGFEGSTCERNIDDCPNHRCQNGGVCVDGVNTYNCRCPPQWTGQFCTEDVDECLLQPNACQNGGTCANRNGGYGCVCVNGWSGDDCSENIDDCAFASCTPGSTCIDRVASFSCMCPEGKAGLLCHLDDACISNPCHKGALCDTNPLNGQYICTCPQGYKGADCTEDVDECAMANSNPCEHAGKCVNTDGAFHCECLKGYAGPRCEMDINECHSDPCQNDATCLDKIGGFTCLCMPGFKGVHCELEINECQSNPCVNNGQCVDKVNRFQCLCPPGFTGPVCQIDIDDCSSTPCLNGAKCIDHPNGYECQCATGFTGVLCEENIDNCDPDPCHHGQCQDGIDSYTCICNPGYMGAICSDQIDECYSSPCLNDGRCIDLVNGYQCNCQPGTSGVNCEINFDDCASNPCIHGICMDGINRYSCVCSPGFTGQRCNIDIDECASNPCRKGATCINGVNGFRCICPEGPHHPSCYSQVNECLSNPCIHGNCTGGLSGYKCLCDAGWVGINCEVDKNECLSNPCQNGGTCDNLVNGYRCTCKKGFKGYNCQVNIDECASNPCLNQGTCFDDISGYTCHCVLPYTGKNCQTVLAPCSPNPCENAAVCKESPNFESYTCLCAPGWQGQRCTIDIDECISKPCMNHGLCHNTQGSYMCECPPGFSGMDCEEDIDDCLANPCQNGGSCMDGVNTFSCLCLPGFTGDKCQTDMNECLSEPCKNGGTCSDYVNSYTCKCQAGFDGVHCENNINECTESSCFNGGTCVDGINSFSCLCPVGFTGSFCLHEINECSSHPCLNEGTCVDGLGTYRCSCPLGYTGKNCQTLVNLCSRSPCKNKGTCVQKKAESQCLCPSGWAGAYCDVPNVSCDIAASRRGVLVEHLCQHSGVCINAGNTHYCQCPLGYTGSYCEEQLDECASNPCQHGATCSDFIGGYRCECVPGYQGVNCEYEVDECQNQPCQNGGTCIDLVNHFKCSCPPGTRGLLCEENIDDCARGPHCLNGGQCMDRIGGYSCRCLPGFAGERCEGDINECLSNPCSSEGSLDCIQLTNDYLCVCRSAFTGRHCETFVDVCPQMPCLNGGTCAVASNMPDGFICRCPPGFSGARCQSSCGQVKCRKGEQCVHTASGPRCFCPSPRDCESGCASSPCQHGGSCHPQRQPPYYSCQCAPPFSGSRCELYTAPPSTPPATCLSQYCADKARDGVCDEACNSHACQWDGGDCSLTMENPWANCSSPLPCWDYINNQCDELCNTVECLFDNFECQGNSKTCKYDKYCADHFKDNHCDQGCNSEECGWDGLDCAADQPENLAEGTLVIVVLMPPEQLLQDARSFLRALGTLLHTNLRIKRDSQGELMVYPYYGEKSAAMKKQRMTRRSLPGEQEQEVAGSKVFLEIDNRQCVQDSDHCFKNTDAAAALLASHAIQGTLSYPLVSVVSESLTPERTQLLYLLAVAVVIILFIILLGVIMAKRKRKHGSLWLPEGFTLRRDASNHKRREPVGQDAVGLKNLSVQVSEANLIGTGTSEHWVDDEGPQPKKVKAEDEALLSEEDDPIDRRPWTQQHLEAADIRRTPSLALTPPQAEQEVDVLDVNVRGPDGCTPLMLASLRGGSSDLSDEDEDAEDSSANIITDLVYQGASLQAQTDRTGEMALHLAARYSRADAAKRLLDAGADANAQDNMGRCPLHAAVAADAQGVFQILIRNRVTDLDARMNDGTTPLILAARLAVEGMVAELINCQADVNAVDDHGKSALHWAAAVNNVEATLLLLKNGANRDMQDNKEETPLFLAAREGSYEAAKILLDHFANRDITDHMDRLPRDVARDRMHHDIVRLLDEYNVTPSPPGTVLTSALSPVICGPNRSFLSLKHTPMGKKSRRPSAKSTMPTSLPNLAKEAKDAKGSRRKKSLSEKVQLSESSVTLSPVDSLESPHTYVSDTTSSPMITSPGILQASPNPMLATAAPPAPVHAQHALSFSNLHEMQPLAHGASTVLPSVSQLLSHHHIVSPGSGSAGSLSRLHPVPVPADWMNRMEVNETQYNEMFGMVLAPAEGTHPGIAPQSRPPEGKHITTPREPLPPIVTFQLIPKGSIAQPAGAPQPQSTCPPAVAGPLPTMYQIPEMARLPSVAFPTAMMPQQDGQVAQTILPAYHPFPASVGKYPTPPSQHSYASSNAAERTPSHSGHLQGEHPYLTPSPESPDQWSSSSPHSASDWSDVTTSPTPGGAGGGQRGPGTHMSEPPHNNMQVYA

SMILES	composite z-score [1]	composite z-score [2]	composite z-score [3]	composite z-score [4]	composite z-score [5]	composite z-score [6]	composite z-score [7]	z-score [8]	composite z-score [9]	composite z-score [10]	composite z-score [11]	z-score [12]	z-score [13]	z-score [14]	composite z-score [15]	z-score [16]	composite z-score [17]	composite z-score [18]	composite z-score [19]	composite z-score [20]
CCCCCCCCCCC(O)C1C=CC2C(=O)NC(=O)C2N1Nc1ccc(Cl)cc1Cl (stereo not given)	0.133	-1.22	-0.0667	0.159	-0.218	1.02	0.436	1.32 (inactive)	0.0804	-0.0237	0.355	1.52 (inactive)	-0.451 (inactive)	0.309 (inactive)	1.8	-2.39 (inactive)	-0.0769	-0.729	0.102	-0.137
O=C1OCCC/C=C\[C@H]2OC34C=CCN(c5ccc6ccccc6c5)C(=O)[C@H]3N(CCCCCO)C(=O)[C@@H]4C12 (stereo not given in full)	0.149	-0.763	-0.195	-0.759	-0.367	-0.634	-0.773	0.815 (inactive)	-0.602	-0.169	-1.23	-1.56 (inactive)	-1.52 (inactive)	-0.419 (inactive)	-1.77	-0.72 (inactive)	-0.156	-0.766	-0.359	-0.13
O=C1C2C=CC(C(O)c3cc(C(F)(F)F)cc(C(F)(F)F)c3)N(Nc3ccccc3)C2C(=O)N1c1ccccc1 (stereo not given)	0.281	1.2	-0.0064	0.35	0.649	1.8	1.12	0.995 (inactive)	0.664	-0.0994	1.29	1 (inactive)	-0.158 (inactive)	3.15 (inactive)	3.23	-0.747 (inactive)	-0.0156	-0.105	0.581	-0.0536
CCCNC(=O)[C@@H]1c2ccccc2C(=O)N(Cc2ccccc2OC)[C@H]1c1ccc(CO)cc1	-0.148	1.34	-0.0058	0.479	0.901	1.66	0.977	-2.3 (inactive)	0.274	-0.201	0.286	0.105 (inactive)	-0.19 (inactive)	0.353 (inactive)	3.06	0.387 (inactive)	-0.139	0.986	1.11	-0.142
[N-]=[N+]=NCc1ccccc1[C@H]1OC(c2ccc(OCCCO)cc2)=N[C@@]1(Cc1ccccc1)C(=O)N1CCCCC1	-0.222	0.368	0.022	0.78	1.46	0.947	1.18	-2.51 (inactive)	0.573	-0.201	1.55	-1.88 (inactive)	-0.575 (inactive)	1.32 (inactive)	3.33	1.56 (inactive)	0.0004	1.37	1.13	0.038
CN1CCC(CCCO)=CC1c1cccs1 (stereo not given)	-0.017	0.0383	-0.159	-0.959	-1.01	0.968	0.72	0.159 (inactive)	-0.142	-0.0491	-0.0029	-1.69 (inactive)	-0.327 (inactive)	-0.489 (inactive)	-0.93	0.345 (inactive)	-0.166	0.0615	0.0121	-0.108
CN1C(=O)C2C=CC(C(O)c3c(F)cccc3Cl)N(NC(=O)OC(C)(C)C)C2C1=O (stereo not given)	0.171	0.233	0.0111	1.11	1.23	1.49	1.3	0.636 (inactive)	0.888	0.0623	1.3	-0.143 (inactive)	0.415 (inactive)	0.635 (inactive)	3.45	-0.597 (inactive)	0.18	-0.388	0.686	0.0675
O=C1OCC=C[C@H]2OC34C=CCN(CCN5CCOCC5)C(=O)[C@H]3N(CCO)C(=O)[C@@H]4[C@@H]12 (stereo not given in full)	-0.341	-0.483	-0.0985	-0.659	-0.273	0.605	0.242	1.02 (inactive)	-0.218	-0.412	1.15	-0.674 (inactive)	-0.537 (inactive)	-0.12 (inactive)	0.431	-0.653 (inactive)	-0.417	0.928	0.534	-0.139
